# ChEMBL document CHEMBL5308504, “Tm Shift (DSF) assay results for EUbOPEN Chemogenomics Library” (2023)
# Assays:
# [1] = target: Bromodomain-containing protein 4 (Homo sapiens) (UniProt O60885); conditions: Compound concentration 20.0 uM, Protein concentration 2.0 uM, Result type QC Liability
# [2] = target: T1, Transcription intermediary factor 1-alpha (Homo sapiens) (UniProt O15164); conditions: Compound concentration 20.0 uM, Protein concentration 2.0 uM, Result type QC Liability
# T1 sequence (whole entry): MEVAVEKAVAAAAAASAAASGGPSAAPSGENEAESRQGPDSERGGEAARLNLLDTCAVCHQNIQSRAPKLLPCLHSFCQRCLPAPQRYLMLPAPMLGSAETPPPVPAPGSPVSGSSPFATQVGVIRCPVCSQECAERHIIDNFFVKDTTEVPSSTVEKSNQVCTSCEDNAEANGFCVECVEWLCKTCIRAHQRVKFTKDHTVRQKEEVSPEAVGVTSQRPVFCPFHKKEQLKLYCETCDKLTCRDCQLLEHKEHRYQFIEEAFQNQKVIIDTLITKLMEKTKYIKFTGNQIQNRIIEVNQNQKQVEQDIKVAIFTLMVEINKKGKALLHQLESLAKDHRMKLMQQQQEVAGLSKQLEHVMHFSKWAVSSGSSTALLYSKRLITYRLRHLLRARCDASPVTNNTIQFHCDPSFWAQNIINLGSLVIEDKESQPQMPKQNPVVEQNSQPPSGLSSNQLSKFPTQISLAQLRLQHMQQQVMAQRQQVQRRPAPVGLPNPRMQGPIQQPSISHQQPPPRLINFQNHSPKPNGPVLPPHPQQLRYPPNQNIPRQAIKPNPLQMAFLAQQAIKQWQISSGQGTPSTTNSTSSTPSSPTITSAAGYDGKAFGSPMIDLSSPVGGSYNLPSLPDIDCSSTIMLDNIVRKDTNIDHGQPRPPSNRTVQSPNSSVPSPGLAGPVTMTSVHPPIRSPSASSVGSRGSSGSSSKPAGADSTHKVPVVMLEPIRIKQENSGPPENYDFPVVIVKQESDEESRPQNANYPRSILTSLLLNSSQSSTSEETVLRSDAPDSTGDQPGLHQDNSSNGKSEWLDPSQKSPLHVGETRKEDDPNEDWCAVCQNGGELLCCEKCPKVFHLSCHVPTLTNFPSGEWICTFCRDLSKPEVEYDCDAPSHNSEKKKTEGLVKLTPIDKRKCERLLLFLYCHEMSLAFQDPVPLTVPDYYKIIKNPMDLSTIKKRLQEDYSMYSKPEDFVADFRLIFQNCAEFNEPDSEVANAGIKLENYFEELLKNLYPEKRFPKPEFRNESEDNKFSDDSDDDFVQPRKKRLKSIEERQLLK
Compound,ΔTm [1],ΔTm [2]
CC1CNCCc2c1nc1ccnn1c2N1CC(C(=O)N2CCC(C)(C)C2)C1 (centres undefined),-3.66 °C,0.37 °C
c1ccc(C2CCN(c3cnc4c(N5CCOCC5)nccn34)CC2)cc1,-0.69 °C,-1.25 °C
CC(C)(C)c1cnc(CSc2cnc(NC(=O)C3CCN(CC(=O)NCCOCCOCCOCCNc4cccc5c4C(=O)N(C4CCC(=O)NC4=O)C5=O)CC3)s2)o1 (centres undefined),-1.66 °C,-1.74 °C
CC1=C(C(=O)OCCO)[C@@H](c2ccc(C#N)cc2)NC(=O)N1c1cccc(C(F)(F)F)c1,0.01 °C,0.4 °C
Cn1cc(-c2cnc3ccc4ccc(CS(=O)(=O)NCc5ccccn5)cc4c(=O)c3c2)cn1,-1.72 °C,-0.28 °C
CC1(C)C(=O)N([C@H]2CCc3c(O)cccc32)c2nc(Nc3cccc(CN4CCCC4)c3)ncc21,-2.45 °C,-2.64 °C
CCc1nc(-c2cccc(C)c2)c(-c2ccncc2)s1,0.55 °C,-3.01 °C
CCS(=O)(=O)c1ccc(OC)c(Nc2ncc(-c3cccc(F)c3)o2)c1,-2.4 °C,-1.42 °C
CC(C)c1cnn2c(NCc3ccccc3)cc(NCCCCCCN)nc12,0.76 °C,-3.25 °C
Cc1ncsc1-c1ccc(CNC(=O)[C@@H]2C[C@@H](O)CN2C(=O)[C@@H](NC(=O)C2(F)CC2)C(C)(C)C)c(OCCOc2ccc(CN3CCN(c4cc(-c5ccccc5O)nnc4N)CC3)cc2)c1,13.5 °C,0 °C
CCS(=O)(=O)Nc1cccc(Oc2cc(F)cc(Nc3ccc(I)cc3F)c2NS(=O)(=O)C2CC2)c1,-2.86 °C,3.45 °C
Cc1c(NC(=O)c2ccc(C(C)(C)C)cc2)cccc1-c1cn(C)c(=O)c(Nc2ccc(C(=O)N3CCOCC3)cc2)n1,-9.46 °C,0.14 °C
